# Rows were chosen to be rich in hits. Some 7.5% of all compounds tested hit in one or more screens of this group.
# ELG1 genotoxic: qHTS screen for small molecules that induce genotoxicity in human embryonic kidney (HEK293T) cells expressing luciferase-tagged ELG1. hit rate 1.3% among 330,000. Potency, µM (doses to about 46 µM), hits mostly activators. HEK293T ELG1-luciferase reporter, luminescence, 16 h; note: nearly all actives have a fitted effect of over 60% in size
#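 Cells (2,000/well) expressing the ELG1-luciferase fusion are dosed by pin tool and kept 16 hr at 37 °C, 5% CO2. Signal comes from ONE-Glo luciferase reagent after 30 min at room temperature.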
# FLuc counter: qHTS profiling assay for firefly luciferase inhibitor/activator using purifed enzyme and Km concentrations of substrates (counterscreen for miR-21 project); purified FLuc, Km substrates, luminescence inhibition; Potency, µM (highest dose often 57.5 µM), most hits filed as inhibitors; hit rate 6.9% among 360,000; note: nearly all actives have a fitted effect of over 55% in size
# Target sequence (P08659 whole entry, looked up): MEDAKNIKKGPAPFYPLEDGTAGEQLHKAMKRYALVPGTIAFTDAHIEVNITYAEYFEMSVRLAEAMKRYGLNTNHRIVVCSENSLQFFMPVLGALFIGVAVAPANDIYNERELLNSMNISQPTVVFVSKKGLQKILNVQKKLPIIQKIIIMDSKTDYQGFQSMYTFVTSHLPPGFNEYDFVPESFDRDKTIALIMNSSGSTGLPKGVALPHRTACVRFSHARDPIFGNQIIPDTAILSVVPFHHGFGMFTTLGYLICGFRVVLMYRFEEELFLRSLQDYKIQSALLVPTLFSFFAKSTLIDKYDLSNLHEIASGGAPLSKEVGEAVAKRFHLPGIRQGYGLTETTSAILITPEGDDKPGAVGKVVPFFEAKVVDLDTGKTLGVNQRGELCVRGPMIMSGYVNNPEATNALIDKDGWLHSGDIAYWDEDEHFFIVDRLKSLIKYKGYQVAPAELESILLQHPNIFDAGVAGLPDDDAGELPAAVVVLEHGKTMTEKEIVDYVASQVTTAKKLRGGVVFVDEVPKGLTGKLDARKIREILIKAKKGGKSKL
#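 Biochemical qHTS of compounds, final roughly 60 µM downward over six points, against 10 nM purified firefly luciferase using Km concentrations of substrates (10 uM D-luciferin, 10 uM ATP) in Tris acetate pH 7.5 buffer; luminescence output.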
# SMN2 splice up: qHTS Assay for Enhancers of SMN2 Splice Variant Expression. Potency, µM (highest dose often 46.1 µM), actives largely listed as activators. HEK293 SMN2-luciferase splicing reporter, luminescence, 30-36 h. hit rate 2.8% among 210,000; note: nearly all actives have a fitted effect of over 55% in size
#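 qHTS luciferase splicing reporter: luminescence rises when SMN2 exon 7 is included in transfected HEK293 cells. Compound exposure lasted 30-36 h at 37C, with 4.5 mM final sodium butyrate as control, followed by a ONE-Glo read.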
# NPC1 promoter act: qHTS Assay for NPC1 Promoter Activators; AID 485313, 2010; Huh7 NPC1 promoter luciferase reporter, 24 h; hit rate 2.4% among 320,000; Potency, µM (top dose mostly 9.22 µM), hits mostly activators; note: nearly all actives have a fitted effect of over 60% in size
#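 Huh7 reporter cells (NPC1 promoter driving luciferase) are dosed with compound for 24 h at 37 °C, 5% CO2; luciferase detection reagent is then added and luminescence measured after 10 min at ambient temperature.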
# Rab9 promoter act: qHTS Assay for Rab9 Promoter Activators. Huh7 Rab9 promoter-luciferase reporter, luminescence, 24 h. Potency, µM (top dose mostly 9.22 µM), hits mostly activators. hit rate 2.8% among 320,000; note: nearly all actives have a fitted effect of over 60% in size
#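 Measured in stably transfected Huh7 cells bearing a Rab9 promoter–luciferase construct: 24 h compound treatment at 37 °C, followed by luminescence detection.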
# Luc counter: Counterscreen for Luciferase (Kinase-Glo TM) Inhibition. Kinase-Glo luciferase, ATP luminescence, 8 min. Potency, µM (series often up to 38.3 µM), most hits filed as inhibitors. hit rate 0.28% among 200,000. AID 1379, 2008; note: nearly all actives have a fitted effect of over 60% in size
#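 Recombinant Kinase-Glo luciferase, 10 uM ATP (linear range), luciferin; imidazole pH 7.2 / KCl / MgCl2 / Tween / BSA buffer; 8 min RT; luminescence.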
# Numbers stand for hits; . = inactive; ? = inconclusive; / = not tested or not shown; [ ] = remark or other dose. Calls come from the whole dose curve; as a rule, active = well fitted curve in the direction sought with a large enough effect; inconclusive = small, poorly fitted or top-dose-only effect, or another doubt; inactive = no such curve, though single readings can be large; an effect the other way counts as inactive or inconclusive.
SMILES,ELG1 genotoxic,FLuc counter,SMN2 splice up,NPC1 promoter act,Rab9 promoter act,Luc counter
Cc1ccc(-c2cc3nc(-c4ccc(Br)cc4)cc(N)n3n2)cc1,.,.,.,.,.,.
CC1Oc2ccccc2C=C1/C=N/NC(=O)c1ccncc1 (centres undefined),.,17µM,/,.,.,/
Fc1cccc(F)c1/C=C/c1ccc2ccccc2n1,0.581µM,0.269µM,/,?,3.98µM,/
Cc1ccc(N2C(=O)C(CC(=O)Nc3ccc(F)cc3)N(CCC3=CCCCC3)C2=O)cc1 (centres undefined),/,.,.,/,/,/
O=C(Nc1cc(-c2nc3cc(Cl)ccc3o2)ccc1Cl)c1cccs1,/,.,.,/,/,/
COC(=O)c1ccc(/C(O)=C(\C#N)c2nc3ccccc3s2)cc1,.,7.6µM,/,2.8µM,3.2µM,/
O=C(COc1ccc(Cl)cc1Cl)Nc1ccc(CN2CCOCC2)cc1,.,.,/,.,.,/
Cc1cc(C)c(S(=O)(=O)N2CCCC(C(=O)NCc3ccncc3)C2)c(C)c1 (centres undefined),.,.,/,.,.,/
Cc1ccc(NC(=O)c2ccc(OC(=O)CCN3C(=O)c4ccccc4C3=O)cc2)cc1,?,.,14.1µM,3.16µM,1.78µM,.
Cc1cccc(NC(=O)c2c(NC(=O)c3ccccc3)sc3c2CCC3)c1,/,?,.,/,/,/
COc1ccc(CNC(=O)c2c3c(nc4ccccc24)C(=O)N(C2CCCCC2)C3)cc1,/,.,/,/,/,/
N#Cc1nc(-c2cccs2)oc1NCCc1ccccc1,?,19µM,.,.,.,.
COc1ccc(S(=O)(=O)/N=C2\C=C(Nc3ccc(O)cc3)C(=O)c3ccccc32)cc1,.,?,/,.,.,/
N/C(=N\OC(=O)/C=C/c1ccc(Br)cc1)c1ccccn1,?,9.5µM,18µM,1.8µM,2.2µM,.
Cc1cc(Nc2ccc(Br)cc2)nc(C)n1,/,21µM,/,/,/,/
COc1cccc(CNc2ncc(Br)cc2Br)c1O,.,27µM,.,?,?,.
O=C(NCCC1=CCCCC1)NC1CCCCC1,?,6.7µM,7.1µM,1.4µM,0.79µM,.
N#Cc1ccccc1S(=O)(=O)N1CCN(C(=O)C2CC(=O)N(c3ccc4c(c3)OCCO4)C2)CC1 (centres undefined),.,/,/,/,/,/
COc1ccc(OC)c(C(=O)c2c(C)oc3cc([N+](=O)[O-])c(O)c([N+](=O)[O-])c23)c1,.,21.3µM,/,.,.,/
CCOC(=O)c1cccc(-n2c(-c3ccc(OC)cc3)nc3nc4ccccc4nc32)c1,.,.,.,.,.,.
Cc1c(C(C)(C)C)s/c(=N/S(=O)(=O)c2ccccc2)n1C,.,.,/,.,.,/
COC(=O)c1cc2sc(C)cc2n1Cc1cccc(OC)c1,/,.,.,/,/,/
Cc1nn(-c2ccccc2)c(N)c1Sc1cccc([N+](=O)[O-])c1,.,.,.,.,.,.
Cc1c(/C(O)=C2\C(=O)C(=O)N(CCN(C)C)C2c2cccnc2)cnn1-c1ccccc1 (centres undefined),.,.,.,.,.,.
Cc1ccc(-c2nc(C#N)c(N3CCC(C)CC3)o2)cc1,.,?,/,?,0.1µM,/
SMILES,ELG1 genotoxic,FLuc counter,SMN2 splice up,NPC1 promoter act,Rab9 promoter act,Luc counter
COc1ccccc1NS(=O)(=O)c1ccc(C(=O)OCC(=O)NCc2ccco2)cc1,.,.,.,.,.,.
NC(=O)N/N=C/c1ccc(-c2ccc(S(=O)(=O)Nc3ncccn3)cc2)o1,.,.,/,.,.,/
COc1ccc2c(COC(=O)c3n[nH]c4ccccc34)cc(=O)oc2c1,?,3µM,20µM,3.2µM,3.5µM,.
CC(C)C1COC(c2cccc3ccccc23)=N1 (centres undefined),21µM,2.1µM,22µM,3.2µM,0.79µM,.
CCOc1ccc(-c2cc(C(=O)NCC3CCCO3)c3ccccc3n2)cc1 (centres undefined),.,5.36µM,?,.,.,.
COc1ccccc1CNS(=O)(=O)c1ccc(Cl)s1,.,.,/,.,.,/
CC(NCc1cc(Br)ccc1OCC(N)=O)C12CC3CC(CC(C3)C1)C2 (centres undefined),.,.,/,.,.,/
CN(Cc1cccnc1)C(=O)c1cc(COc2ccc3c(c2)CCCC3)on1,?,11µM,/,1.3µM,?,/
Cc1ccc(C(=O)CC(=O)COc2ccc(Cl)cc2C)cc1,.,.,.,.,.,.
C=CCc1cccc(/C=N/c2nc3ccccc3n2CC)c1O,.,.,.,.,.,.
O=C(COC(=O)c1c2c(nc3ccccc13)CCCCC2)c1ccc(Cl)s1,.,13µM,.,.,.,.
CC(=O)c1sc(NC(=O)C2COc3ccccc3O2)nc1C (centres undefined),?,1.9µM,3.2µM,0.45µM,0.35µM,.
Cc1cc(C)c(OCC(=O)N(Cc2cccc(F)c2)Cc2ccco2)c(C)c1,/,.,.,/,/,/
Nc1nc(CN2CCN(C(=O)c3ccco3)CC2)nc(Nc2cccc(Cl)c2)n1,.,.,.,.,.,.
CC(=O)c1nnn(-c2ccc(C)cc2Cl)c1C,/,.,/,/,/,/
O=C(O)c1cccc(Cn2c(Cl)c(/C=N/NC(=O)c3ccccc3Cl)sc2=O)c1,.,.,.,.,.,.
O=C(Cc1ccccc1)Nc1cc2c(cc1Cl)OCCCO2,?,16.9µM,/,3.16µM,2.82µM,/
CC1(C)CC(=O)c2sc(NC(=O)C3COc4ccccc4O3)nc2C1 (centres undefined),21µM,?,13µM,.,?,.
CC(C)Oc1ccc(OCCn2c(=S)[nH]c3c(N)ncnc32)cc1,?,27µM,.,.,.,.
CC(=O)c1ccc(NC(=O)Nc2cccc3ccccc23)cc1,?,?,/,.,?,/
COc1ccc(-n2cc(C(=O)c3ccccc3O)cn2)cc1,2.31µM,0.849µM,?,?,0.501µM,10µM
CCCCn1c(N)c(N(CCOC)C(=O)c2cc(C)oc2C)c(=O)[nH]c1=O,.,.,/,.,.,/
Cc1ccc(N2CCN(C(=O)Nc3cn(CC(C)C)c(=O)c4ccccc34)CC2)c(C)c1,/,.,/,/,/,/
CCc1cccc(CC)c1NC(=S)N(CCN(C)C)C(C)c1cccnc1 (centres undefined),.,.,.,.,.,.
Cc1[nH]n(-c2ccccc2)c(=O)c1/C=N/NC(=O)c1cccc(F)c1,?,9.5µM,/,.,.,/
CCc1ccc(C(=O)c2cn(CC(=O)Nc3ccc4c(c3)OCO4)c3ccc(OC)cc3c2=O)cc1,/,.,.,/,/,/
Cc1ccc(N=CC=C2OC(C)(C)C(C)(C)O2)cc1,.,7.6µM,.,.,.,.
Nc1[nH]n2c(=O)cc(-c3ccccc3)nc2c1N=Nc1ccc(S(N)(=O)=O)cc1,.,9.53µM,/,.,.,.
COc1ccc(NC(=O)c2c(NCc3ccc(N(C)C)cc3)sc3c2CCC3)cc1,/,10.7µM,/,/,/,/
O=C(O)c1cccnc1SCc1cn2cc(Br)ccc2n1,.,24µM,.,.,.,.
